D1 antag = human D1 dopamine receptor antagonism; P21728; HEK293 TREx D1 cells, calcium flux, dopamine EC80; stronger effect = lower value; activity change, negative = inhibition, % at 10 µM; 3.2% of 360,000 active; AID 504652; in the data active = activity change below about -30%
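Tetracycline-induced HEK293 Trex D1 cells, force-coupled to calcium, dye-loaded; compounds added and read 180 s, then EC80 dopamine added and calcium flux tracked kinetically another 180 s.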
TRHR PAM = TRH receptor (human) allosteric enhancement; P34981; 0.66% of 360,000 active; enhancement, % at 2 µM; TRHR cells, fluo-8 calcium fluorescence, EC20 TRH enhancement; in the data active = enhancement above about 30%
Target sequence (P34981 whole entry, looked up): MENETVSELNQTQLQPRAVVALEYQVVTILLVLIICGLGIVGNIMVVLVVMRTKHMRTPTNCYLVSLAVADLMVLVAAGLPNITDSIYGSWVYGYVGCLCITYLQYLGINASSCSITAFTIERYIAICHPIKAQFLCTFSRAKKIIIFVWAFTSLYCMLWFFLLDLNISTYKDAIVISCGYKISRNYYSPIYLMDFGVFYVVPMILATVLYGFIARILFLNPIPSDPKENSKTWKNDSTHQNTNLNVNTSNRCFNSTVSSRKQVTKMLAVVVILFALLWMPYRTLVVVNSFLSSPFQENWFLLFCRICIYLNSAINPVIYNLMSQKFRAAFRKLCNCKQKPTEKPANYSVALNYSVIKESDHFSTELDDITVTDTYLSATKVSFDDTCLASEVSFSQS
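Enhancer read-out: after compound pinning and an initial kinetic agonist-mode read, an EC20 of TRH (10 nM final) was injected and fluo-8 calcium signal (Ex 480/Em 530) followed at 1 s/cycle for 100 cycles in TRHR-expressing cells.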
TRHR ag = activates the human TRH receptor | TRHR cells, calcium flux fluo-8, FDSS agonist mode | activation, % at 2 µM | 0.18% of 360,000 active | AID 493084
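Read-out: compound-evoked intracellular calcium rise in TRHR cells, fluo-8 dye, kinetic FDSS fluorescence at 1 s/cycle following a 10-cycle baseline. Cells cultured overnight before dye loading (30 min–1.5 h, RT).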
D1 agonist = human D1 receptor agonism; P21728; activation, % at 2 µM; 1% of 360,000 active; HEK293 T-REx D1 cells, calcium flux, agonist mode
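Agonism was scored from calcium flux recorded over 180 s (1 read/s) after pintool compound addition, following a 10-cycle baseline. Cells were inducible force-coupled HEK293 TREx D1, plated overnight at 30 C and loaded with no-wash calcium dye.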
D1 PAM = human D1 dopamine receptor positive modulation. P21728. HEK293 TREx D1 cells, calcium flux, dopamine EC20 potentiation. potentiation, % at 10 µM. 0.036% of 360,000 active; in the data active = potentiation above about 30%
Each line names hits and unclear results; the compound was inactive in the other large screens; ! = not confirmed by another sample. A selection: hits, their analogues and other compounds. The true share with any hit is near 4.6%. Rule as the data show it, unless noted: active = activation above about 30%; inactive = the rest.

COc1ccc(NC(=O)Cn2c(=O)n(Cc3ccccc3OC)c(=O)c3cccnc32)cc1Cl	none
CC(C)c1ccccc1OCCCCCNCCO	D1 agonist 93
CCSc1nsc(NC(=O)Nc2cccc(F)c2)n1	D1 antag -44, D1 agonist 42
Cc1cccc(C(=O)/C=C2/c3ccccc3CC(C)(C)N2C)c1	none
Cc1cc(C)c2nc(Cl)c(C3NC(=O)c4ccccc4N3)cc2c1 (stereo not given)	none
CCCNc1nc(N)nc(-c2cc(Cl)ccc2OC)n1	none
CCn1cc(C2N3CC4(C)CN2CC(C)(C3)C4=O)c2ccccc21 (stereo not given)	D1 antag -76 (no result: D1 PAM)
CN1CCc2nc3sc(C(=O)Nc4c(F)cccc4F)c(N)c3cc2C1	none
COc1ccc(-c2nnc(-c3cccnc3)o2)cc1OC	none
O=C(NCCOc1ccccc1Cl)C(=O)NCCOc1ccccc1Cl	none
C/C(=N\NC(=O)c1ccccc1N)c1ccc(NC(=O)Cc2ccccc2)cc1	none
COc1cccc(-c2cc(C(=O)Nc3c(C)nn(Cc4ccccc4Cl)c3C)no2)c1	none
Cc1ccc(C(C)C)c(OCCCNCc2cccnc2)c1	none
C[C@@H](NC(=O)c1[nH]cnc1C(=O)Nc1ccccc1)c1ccccc1	TRHR PAM 35.8 (no result: D1 antag)
O=C(O)CC/C(=N/NC(=O)CNC(=O)Cc1ccc(Cl)cc1)c1ccccc1	none
Nc1nc(SCC(=O)NC2CCCc3ccccc32)n[nH]1 (stereo not given)	none
CC(C)Sc1nc2ccsc2c(=O)[nH]1	none
CC1CCCCN1Cc1nc2c(c(=O)n(C)c(=O)n2C)n1Cc1c(F)cccc1Cl (stereo not given)	none
CCN(CC(=O)Nc1c(F)cccc1F)C(=O)CCNC(=O)c1ccccc1OC	none
O=C(NC(=S)Nc1cccnc1)c1cc2ccccc2o1	D1 antag -45
COc1ccc(C2=C/C(=C\c3cccc(OC(C)=O)c3)C(=O)O2)cc1	D1 antag -31, D1 agonist 81
COc1ccccc1-[n+]1c(C)cc(/C=C2\Sc3ccccc3N2C)cc1C	TRHR PAM 90, TRHR ag 61, D1 agonist 42
Cc1ccc(N/N=C(\C#N)C(=O)c2ccsc2)cc1	D1 antag -47
O=C(Nc1ccccc1OC(F)F)c1oc2ccccc2c1COc1ccccc1	D1 agonist 32
COc1cccc(NC(=S)NC(=O)Cc2ccc(Cl)cc2)c1	D1 agonist 68
Clc1ccc(CN2C3=NCCN3c3ccccc32)cc1Cl	D1 agonist 35
CC1(NC(=O)N2CCOCC2)CCS(=O)(=O)C1 (stereo not given)	none
CC1CN(c2ccc([N+](=O)[O-])c(NCCOc3ccccc3)c2)CC(C)N1 (stereo not given)	none
CCc1sc(C(=O)Nc2ncccc2C)cc1C	TRHR PAM 30
O=C(Nc1ccccc1N1CCCC1)c1ccccc1F	none
NC(=O)c1ccccc1	D1 antag -99
CCCCCCCCOC(=O)c1nc(Cl)c(Cl)c(N)c1Cl	none
CC(=O)Nc1sc2c(c1C#N)CCC(C)C2 (stereo not given)	none
Cc1cc(C(=O)O)ccc1-c1ccc(/C=C2\SC(=O)N(CC(=O)Nc3ccc4c(c3)OCO4)C2=O)o1	D1 agonist 43.1
O=C(Nc1cccc(Cl)c1)Nc1ccon1	TRHR PAM 39
CCOC(=O)C1CCN(c2nc3c(S(=O)(=O)c4ccc(C)c(C)c4)nnn3c3ccc(Cl)cc23)CC1	none
CCCSc1nc2sc3c(c2c(=O)n1Cc1ccccc1)CC(C)(CC)OC3 (stereo not given)	none
CCOC(=O)c1ccc(N2C(=O)c3n[nH]c(C)c3C2c2ccc(OC)c(OC)c2)cc1 (stereo not given)	D1 antag -37
CCOc1ccccc1N(C)C(=O)c1c2c(nc3ccccc13)C(=O)N(C1CCCCC1)C2	none
CCOc1ncccc1C(=O)OCc1ccccc1	none
CCCn1c(CNc2ccccc2O)nc2ccccc21	none
Cc1ccccc1C(=O)N/N=C/c1cccc2ccccc12	D1 antag -89
CC1=NN(c2cccc(F)c2)C(=O)/C1=C/c1ccc(N(C)C)cc1	D1 antag -84.8
COCCCNS(=O)(=O)c1ccc2c(c1)OCCO2	none
COc1cccc(N2CCN(S(=O)(=O)c3ccc4c(c3)NC(=O)CS4)CC2)c1	D1 antag -32
CN(C)S(=O)(=O)N1CCC(Oc2cccc(C(=O)NCCC3=CCCCC3)c2)CC1	D1 antag -31.1, D1 agonist 30.8
CCOc1cc(/C=N\Nc2nc(-c3ccc(C)cc3)c(NC(C)=O)s2)ccc1O	none
CCC(=O)N(CCC(c1ccccc1)c1ccc2c(c1)OCO2)Cc1ccc(OC(C)C)cc1 (stereo not given)	D1 antag -53
COc1ccc(Cl)cc1NC(=O)C/C(C)=N/NC(=O)CC#N	none
Cc1ccc(-c2cn3c(n2)sc2cc(C(=O)N4CCCCC4)ccc23)cc1	none
COc1cccc(-c2cccc(NC(=O)C3CCN(Cc4nccs4)CC3)c2)c1	none
CCOC(=O)CNc1ncc(C(F)(F)F)cc1Cl	none
O=C(COC(=O)C12CC3CC(CC(C3)C1)C2)Nc1nccs1	D1 antag -34
CCc1ccc(-c2nn(CC(=O)NC3CCCCC3)c3c2cnc2ccc(OC)cc23)cc1	none
Cc1ccc(C)c(C2NC(=O)c3ccccc3N2)c1 (stereo not given)	TRHR PAM 37
O=C(Cn1nnc(-c2ccccc2)n1)NNC(=O)c1cccc([N+](=O)[O-])c1	none
CCOC(=O)c1c(C)[nH]c(C)c1S(=O)(=O)NCCN1CCN(c2cc(Cl)ccc2C)CC1	D1 antag -42
COc1ccccc1CN1CCCC(C(=O)N2CCCCC2)C1 (stereo not given)	TRHR PAM 38.7
Cc1ccccc1NC(=O)CSc1nc(N)c(C#N)c(-c2cccs2)c1C#N	none
CCN(CC(=O)NCc1cccs1)C(=O)/C=C/c1cc(OC)ccc1OC	D1 antag -67.3
CC(Nc1ccccc1N1CCCCC1)C(=O)N1CCc2ccccc21 (stereo not given)	none
O=C(NC1CCCCCC1)C(=S)NCc1ccccc1	none
Cc1cccc(CN2CCN(CC(=O)Nc3c(C)cccc3C)S2(=O)=O)c1	TRHR ag 36
CCOC(=O)Cn1c(=O)n(C2CCCCC2)c2nc(-c3ccc(C(C)C)cc3)nc(C(N)=O)c21	D1 antag -51

Screens deposited in PubChem by National Center for Advancing Translational Sciences (NCATS).
